High-throughput results as filed in PubChem.
TrxR1 substrate: is turned over as a substrate by rat TrxR1. Potency, µM (top dose mostly 114 µM), for the others: at the top dose activity change, negative = substrate turnover. O89049. 390,000 compounds, 0.01% hits. purified TrxR1 substrate turnover, NADPH consumption readout; also: nearly all actives have a fitted effect of over 50% in size
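Rat TrxR1, dispensed at 90 nM, was prereduced with 400 uM NADPH (final) for 5 min at ~22 deg C, then incubated with compound 15 min before 400 uM selenite. A first-read NADPH fluorescence drop versus no-compound background flagged substrates.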
TrxR1 inh: inhibitors of rat thioredoxin reductase 1; O89049; 390,000 compounds, 1% hits; Potency, µM (highest dose often 114 µM), for inactives: top-dose activity change, negative = inhibition, actives largely listed as inhibitors; recombinant rTrxR1, NADPH fluorescence consumption, selenite substrate; AID 588453; also: nearly all actives have a fitted effect of over 65% in size
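Rat TrxR1 (90 nM in the dispensed reagent) was pre-reduced with 400 uM NADPH for 5 min at room temperature, then incubated with compound for 15 min. After 400 uM selenite was added, NADPH fluorescence (Ex 340/Em 450 nm) was followed for 8 min.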
GLS inh: glutaminase GLS (human) inhibition; GLS enzymatic activity, qHTS titration; O94925; AID 624170; 410,000 compounds, 0.21% hits; Potency, µM (doses to about 45.5 µM), for the others: at the highest dose activity change, negative = inhibition, actives largely listed as inhibitors
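Human kidney-isoform GLS in 45 mM KH2PO4 pH 8.2, 0.02% Tween-20, with compound, started with 1mM L-Glutamine (added stock). Glutamate oxidase/HRP/Amplex red coupled fluorescence read at start and after 30 min at RT.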
Sfp inh: Sfp phosphopantetheinyl transferase inhibition; Q9F4F7; Potency, µM, without a hit: largest response in the series, negative = inhibition, actives largely listed as inhibitors; AID 1490; Biochemical Sfp PPTase activity, qHTS; 310,000 compounds, 3.5% hits;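 also: the enzyme is Sfp with the accession as filed and its product quenches rhodamine fluorescence; 0% = enzyme reaction without inhibitor and -100% = no enzyme wells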
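Fluorescence-quenching assay with 15 nM Sfp, 5 uM rhodamine-CoA and 12.5 uM BHQ-2-labelled ybbR peptide in pH 7.6 Hepes/MgCl2 buffer. Enzyme was pre-incubated with compound for 15 min at room temperature. Rate was taken from the 30-min fluorescence change (525/598 nm).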
VDR inhibitor: inhibitors of human vitamin D receptor; VDR-SRC2-3 peptide fluorescence polarization, 2 h; 400,000 compounds, 0.93% hits; P11473; Potency, µM, for inactives: max response, negative = inhibition, hits mostly inhibitors
Target sequence (P11473 whole entry, looked up): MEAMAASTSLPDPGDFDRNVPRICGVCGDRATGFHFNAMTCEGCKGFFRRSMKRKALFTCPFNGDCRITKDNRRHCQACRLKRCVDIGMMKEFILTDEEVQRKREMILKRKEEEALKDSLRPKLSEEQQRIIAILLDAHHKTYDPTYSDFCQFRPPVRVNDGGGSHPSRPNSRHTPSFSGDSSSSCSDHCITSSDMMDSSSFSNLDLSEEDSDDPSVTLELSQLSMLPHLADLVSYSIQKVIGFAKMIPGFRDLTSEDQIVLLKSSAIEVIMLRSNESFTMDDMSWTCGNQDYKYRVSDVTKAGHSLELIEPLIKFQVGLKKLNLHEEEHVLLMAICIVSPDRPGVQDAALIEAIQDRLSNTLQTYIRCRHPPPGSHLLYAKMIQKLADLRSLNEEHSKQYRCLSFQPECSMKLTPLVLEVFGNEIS
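Signal is fluorescence polarization, reporting how far test compounds block the interaction of VDR with the SRC2-3 coregulator peptide after a 2 h room-temperature incubation.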
KAT2A inh: blocks human GCN5L2 histone acetyltransferase. Q92830. GCN5L2 HAT assay, ThioGlo1 CoA-SH fluorescence. Potency, µM (doses to about 58.9 µM), without a hit: top-dose activity change, negative = inhibition, most hits filed as inhibitors. 390,000 compounds, 0.21% hits. AID 504327
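GCN5L2 (20nM final) in 50mM HEPES, 0.1mM EDTA pH 7.5, 0.01% Tween-20 was preincubated 15 min at room temperature with compound, then given ThioGlo1 (50uM), H3(1-25) peptide (75uM) and acetyl-CoA (70uM); CoA-thiol fluorescence (Ex340/Em540) was read at 0 and 20 min.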
The depositor's hits bear a star; ? = inconclusive; . = not tested or not shown; ! = a repeat was not active; [ ] = remark or other dose. Hits are enriched below; roughly 3.8% of the tested compounds scored in any of these assays. Calls follow the shape of the dose curve; as a rule, active = well fitted curve in the direction sought with a large enough effect; inconclusive = small, poorly fitted or top-dose-only effect, or another doubt; inactive = no such curve, though single readings can be large; an effect the other way counts as inactive or inconclusive. Unless noted, % is scaled to controls: 0 for no effect and ±100 for the full control effect; potency is read from the fitted curve at half-maximal effect.

SMILES	TrxR1 substrate	TrxR1 inh	GLS inh	Sfp inh	VDR inhibitor	KAT2A inh
Cc1ccc(CCNc2nc3c(S(=O)(=O)c4ccccc4)nnn3c3ccsc23)cc1	13%	-7%	-10%	.	15%	4%
C=CCn1c(SCc2nc3ccccc3nc2C)nnc1-c1ccoc1C	0%	45µM*	12%	-1%	?	-8%
Cc1ccc(S(=O)(=O)NCC(=O)N/N=C/c2ccc(Cl)cc2Cl)cc1	-6%	1%	6%	45µM*	10%	-7%
COc1ccc(C2CC(c3cccs3)=NN2C(=O)c2ccccc2)cc1OC (configuration not stated)	12%[57.1 µM]	13%[57.1 µM]	?	-1%	-10%	-10%
Cc1ccc(S(=O)(=O)NCCC(=O)NCc2ccc3c(c2)OCO3)cc1C	2%	3%	-7%	14%	3%	0%
COc1ccc2c(c1)OC/C(=C\c1ccc(OC)c(O)c1)C2=O	.	.	.	-38%	20µM*	-28%
Cc1cc(-c2csc(N)n2)c(C)n1Cc1ccco1	-4%	16µM*	-9%	50µM*	-26%	?
COc1ccc(S(=O)(=O)N=C2C=C(C)C(=O)C(C)=C2)cc1	6%	0%	46%	-2%	-1%	?
Cc1ccc(S(=O)(=O)CCC(=O)c2ccc(F)cc2)cc1	-3%	1.6µM*	15%	6%	?	0%
COC(=O)c1cc(OC)c(OC)cc1NC(=O)CN1C(=O)c2ccccc2C1=O	3%	18%	2%	16%	-5%	-3%
CCC(=O)NC(=S)Nc1c(C)cc(Br)cc1C	3%	28µM*	0%	20%	-12%	0%
Cc1nc(C(N)=O)c(N)n1CCc1ccccc1	16%[57.1 µM]	32%	?	-21%	45µM*	-25%
COc1ccc(C(=O)/C=C/C(=O)N(CC(=O)NCCC(C)C)Cc2cccs2)c(O)c1	-5%	2.8µM*	?	3.5µM*	-10%	1%
CN=c1scc(-c2cccs2)n1/N=C/c1ccc(O)c(O)c1O	1%	-19%	?	11µM*	?	0%
Cc1ccc(N2C(=O)C3C4C=CC(CNC(=S)N5CCN(c6ccccn6)CC5)(O4)C3C2=O)cc1 (configuration not stated)	5%	11µM*	2%	28µM*	79µM*	-18%
O=C(COc1ccccc1[N+](=O)[O-])c1ccccc1	6%[57.1 µM]	15%[57.1 µM]	3%	-23%	-14%	-7%
COc1ccc(N2C(=O)CC(Sc3nc4ccccc4s3)C2=O)cc1 (configuration not stated)	-13%[57.1 µM]	2%[57.1 µM]	0%	7%	6%	-9%
COc1cc(NC(=S)N2CCN(C(=O)c3ccco3)CC2)c(OC)cc1Cl	-5%	-7%	-5%	56µM*	?	29%
c1csc(-c2noc(COc3ccc4c(c3)CCCC4)n2)c1	-5%	2%	-2%	45µM*	7%	-9%
Cc1cc(C)n2nc(SCc3ncc(-c4ccccc4)o3)nc2n1	0%	?	-1%	5%	-21%	4%
CCSC1=C(C#N)C(c2ccc(Cl)cc2)C2=C(CCCC2=O)N1 (configuration not stated)	1%	5%	15%	5%	1%	0%
O=C1C2C3C=CC(C3)C2C(=O)N1c1cccc2cccnc12 (configuration not stated)	8%[57.1 µM]	10%[57.1 µM]	-5%	13%	1%	1%
N#CC1(NC(=O)COC(=O)c2cc(O)c3ccccc3c2O)CCCCC1	-2%	28µM*	?	.	45µM*	1%
COc1cccc(Nc2ncc3nc(CCc4ccccc4)c(=O)n(C4CC4)c3n2)c1	.	.	.	7%	4%	25µM*
CCC(C)C1NC(=O)C(Cc2ccc(O)cc2)NC(=O)C(N)CSSCC(C(=O)N2CCCC2C(=O)NC(CC(C)C)C(=O)NCC(N)=O)NC(=O)C(CC(N)=O)NC(=O)C(CCC(N)=O)NC1=O (configuration not stated)	.	.	11%	-4%	13µM*!	-3%
